Source: PubChem BioAssay (Sanford-Burnham Center for Chemical Genomics)
Rows were chosen to be rich in hits. Some 3% of all compounds tested hit in one or more screens of this group.
C8 TRAIL sens – viability loss with TRAIL in NB7+C8 cells, primary screen, TRAIL sensitizer project, cell-based, ATPlite luminescence | 360,000 tested, 1% active | inhibition (viability loss, TRAIL sensitization), % at 10 µM | AID 624354, 2012;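 active means compounds causing at least 50% loss of cell viability in the single-dose screen, relative to plate controls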
SENP8 block-1 – human SENP8 protease inhibitors, primary screen, biochemical, fluorescence, Nedd8 protein substrate, uHTS. Sentrin-specific protease 8 (Homo sapiens), Q96LD8. recombinant SENP8. inhibition, % at 20 µM. 360,000 tested, 0.64% active. AID 602440, 2012; in the data active means inhibition mostly above about 40%, no sharp cut-off; inactive means mostly below about 27%
Target sequence (Q96LD8 whole entry, looked up): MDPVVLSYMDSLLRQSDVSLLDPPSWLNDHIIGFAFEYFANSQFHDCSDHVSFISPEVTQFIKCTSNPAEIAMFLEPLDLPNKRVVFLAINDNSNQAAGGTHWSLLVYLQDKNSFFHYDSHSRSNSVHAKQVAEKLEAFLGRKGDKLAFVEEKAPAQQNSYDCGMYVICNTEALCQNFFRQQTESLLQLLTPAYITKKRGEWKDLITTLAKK
SENP8 block-2 – SENP8 protease inhibitors, primary screen, biochemical, luminescence | purified SENP8, Z-RLRGG-aminoluciferin cleavage | inhibition, % at 10 µM | Sentrin-specific protease 8 (Homo sapiens), Q96LD8 | 330,000 tested, 1.2% active; in the data active means inhibition above about 50%
PPC-1+TRAIL kill – compounds killing PPC-1 cancer cells with TRAIL present, primary screen, TRAIL potentiator project, ATPLite luminescence, uHTS; PPC-1 cells + TRAIL, ATPLite viability luminescence; cell killing (% activity), % at 4 µM or 5 µM; 220,000 tested, 0.41% active;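 active means cell killing above 50% in the first pass at 4 µM, then a duplicate retest at 5 µM averaging 50% or more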;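 further: plate controls were cells with TRAIL plus DMSO for no effect and medium-only wells lacking cells for full effect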
SENP6 inh – SENP6 protease inhibitors, primary screen, biochemical, luminescence, uHTS; Sentrin-specific protease 6 (Homo sapiens), Q9GZR1; AID 2599, 2010; 330,000 tested, 1.8% active; Recombinant SENP6 catalytic domain, aminoluciferin luminescence; inhibition, % at 10 µM;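 active means inhibition above about 50% at the single tested dose, limit read from the data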;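 further: plate controls were DMSO wells with enzyme for no effect and DMSO wells lacking enzyme for full effect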
SENP7 inh – SENP7 protease inhibitors, primary screen, biochemical, luminescence, uHTS. inhibition, % at 5 µM. recombinant SENP7, Z-RLRGG-aminoluciferin luminescence, 40 min. 330,000 tested, 1.5% active. Sentrin-specific protease 7 (Homo sapiens), Q9BQF6. AID 434973, 2010;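 active means inhibition above about 50% at the single test dose, limit read from the data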;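 further: plate controls were DMSO with enzyme for no effect and no enzyme buffer wells for full effect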
Target sequence (Q9BQF6 706-1050 limits assumed): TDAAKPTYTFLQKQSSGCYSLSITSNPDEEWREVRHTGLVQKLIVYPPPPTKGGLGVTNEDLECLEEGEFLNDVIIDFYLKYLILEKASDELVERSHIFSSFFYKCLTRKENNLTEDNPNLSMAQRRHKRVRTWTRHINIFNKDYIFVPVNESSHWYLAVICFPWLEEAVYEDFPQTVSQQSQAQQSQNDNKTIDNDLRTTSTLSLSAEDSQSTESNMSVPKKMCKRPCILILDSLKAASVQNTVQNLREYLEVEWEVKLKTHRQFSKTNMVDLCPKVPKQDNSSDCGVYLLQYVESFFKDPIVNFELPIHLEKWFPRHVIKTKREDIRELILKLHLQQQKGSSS
PPC1 cytotox – cytotoxicity in PPC-1 cells, confirmation, cytotoxicity control for TRAIL apoptosis potentiator project, cell-based, ATP content luminescence | PPC-1 viability, ATPlite luminescence, overnight | cytotoxicity, % at 5 µM | shares compounds with PPC-1+TRAIL kill | 1,200 tested, 50% active;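 active means reconfirmed compounds whose average cytotoxicity reaches 50% or more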;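 further: 0% = DMSO-treated cells and 100% = wells holding medium but no cells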
Active calls of the source: *; i = inactive; / = not tested or not shown.

SMILES | C8 TRAIL sens | SENP8 block-1 | SENP8 block-2 | PPC-1+TRAIL kill | SENP6 inh | SENP7 inh | PPC1 cytotox
Cc1nc(NCC2CCCO2)nc2c1C(=O)CC(C)(C)C2 (centres undefined) | 7 | 9 | -11 | 36 | -9 | -3 | /
Cc1cc(C)c2c(N)c(C(=O)Nc3nccs3)sc2n1 | 81* | -264 | -3 | 82* | 9 | 1 | 81*
Cc1cc2c3c(ccc(C)c3n1)N=CN2c1ccccc1 | 16 | -424 | -10 | 13 | -6 | -8 | 10
Cc1ccc(-c2sc(C(=O)NN)c(C)c2C#N)cc1 | 34 | -38 | -6 | 73* | -14 | -13 | 76*
CN(C)c1ncnc2c1ncn2C1OC(CO)C(O)C1O (centres undefined) | 69* | 22 | -11 | 44 | -28 | -4 | 44
COc1ccc(Cn2c(=O)[nH]c3cc(C(=O)NCCc4ccc(S(N)(=O)=O)cc4)ccc3c2=O)cc1 | 0 | -74 | -1 | 7 | -11 | -2 | /
Cc1cnc(NC(=O)c2ccc(OCC3CCCO3)cc2)s1 (centres undefined) | 87* | -76 | 10 | 83* | -24 | 37 | 86*
CC(/C=N/NC(=O)c1ccncc1)=C\c1ccccc1 | 26 | 1 | -8 | 5 | -5 | 5 | /
O=C(/C=C/c1ccco1)Nc1ccc(CN2CCOCC2)cc1 | 5 | 31 | 0 | 23 | -15 | 4 | /
Cc1ccccc1N1Cc2ccccc2C1=O | -14 | 10 | / | / | / | / | /
Cc1cc(NC(=O)NC(=O)c2ccccc2)no1 | 12 | 7 | -17 | / | 2 | 2 | /
CC(=O)Nc1cc(-c2ccoc2)cn2c(-c3ccccc3)cnc12 | 4 | -278 | / | / | / | / | /
CSc1ccc(S(=O)(=O)NC2CCCCCC2)cc1 | -9 | 17 | -2 | 0 | -3 | -7 | 1
COCCn1c(=O)[nH]c(=O)c2c1nc(-c1cc(Br)c3c(c1)OCO3)n2Cc1ccccc1 | -11 | -12 | 2 | -7 | 8 | 4 | /
CCOc1ccc(NC(=O)CNC(=O)c2cccs2)cc1 | 7 | 18 | 1 | 10 | -3 | 1 | /
Cc1nn2c(N)c(-c3ccccc3)cnc2c1-c1ccc(Cl)cc1 | 6 | -301 | -1 | / | 2 | 5 | /
O=C(Nc1nccs1)c1cn2ccccc2n1 | 40 | 2 | 31 | 61* | 21 | 46 | 59*
O=S1(=O)CC(N2CC=CC2)CN1Cc1ccc(F)cc1 (centres undefined) | -9 | 38 | / | / | / | / | /
O=C(NCc1ccccn1)C(=O)N/N=C/c1ccc2c(c1)OCO2 | 1 | -29 | 3 | 4 | -18 | 11 | 9
CCCC(=O)Nc1ccc(C(=O)Nc2cccc(OC)c2)cc1 | 3 | 7 | 31 | 20 | 13 | 41 | /
CC(C)CC(=O)Nc1ccc(-c2cn3ccsc3n2)cc1 | 83* | 8 | -16 | 71* | 2 | -12 | 71*
O=c1c(O)c(-c2cccs2)oc2ccc(Cl)cc12 | 11 | -312 | -6 | 2 | 4 | -3 | 6
O=C(c1nc2nc(-c3ccccc3)cc(C(F)(F)F)n2n1)N1CCCCC1 | 0 | -72 | 8 | -2 | -19 | 5 | -10
CN(C(=O)c1cccc(Nc2ccc(-c3ccc4c(c3)OCCO4)nn2)c1)C1CCCCC1 | 68* | -21 | 8 | 53* | 20 | 0 | 55*
O=C(N/N=C/c1ccccc1[N+](=O)[O-])c1ccc2c(c1)OCCO2 | 93* | -42 | 43 | 93* | 71* | 46 | 93*
SMILES | C8 TRAIL sens | SENP8 block-1 | SENP8 block-2 | PPC-1+TRAIL kill | SENP6 inh | SENP7 inh | PPC1 cytotox
O=C1CSC(=Nc2cccc([N+](=O)[O-])c2)N1 | -13 | 4 | 0 | / | -15 | -3 | /
Cc1ccc(Nc2nc(Oc3ccc(OCc4ccccc4)nn3)nc(N3CCOCC3)n2)cc1 | 29 | 16 | 2 | 16 | 2 | -4 | 13
O=C(NC(=O)c1ccccc1O)c1ccc2c(c1)CCO2 | 74* | -33 | 51* | 69* | 65* | 42 | 68*
O=C(CCCCn1c(=O)c2ccccc2n(Cc2ccc(F)cc2)c1=O)NCc1ccco1 | 15 | 13 | 4 | -4 | 8 | -3 | 2
CC(C)(C)c1ccc(OCc2ccc(C(=O)NN)o2)cc1 | 31 | -2 | 2 | 27 | -4 | -2 | /
CCOC(=O)c1nn(-c2ccc(C)cc2)cc1C(=O)c1ccccc1 | 53* | 9 | 12 | 39 | 16 | 24 | 45
CCN(CC)C(=O)c1cccc(-c2csc(C(NC(C)=O)c3cccc(OC)c3)n2)c1 (centres undefined) | -4 | -1 | / | / | / | / | /
CCOc1ncccc1C(=O)OCC(=O)Nc1cc(S(=O)(=O)N(CC)CC)ccc1C | 3 | 13 | 0 | -6 | 13 | 3 | /
CCCCCCCn1c2c(c(=N)c3ccccc31)CCC2 | 60* | -115 | 0 | 18 | 2 | 4 | 17
Cc1cc(N)c2cc(NC(=O)/C=C/c3ccccc3Cl)ccc2n1 | 95* | -11 | 8 | 98* | -13 | -2 | 97*
COC(=O)N/N=C1\CCCc2ccccc21 | -6 | 8 | 3 | 1 | 0 | -7 | /
NS(=O)(=O)c1ccc(N/N=C2/CCCCC2C2CCCCC2)c([N+](=O)[O-])c1 (centres undefined) | 10 | 33 | -9 | 11 | -26 | 3 | /
COc1ccc(-c2n(CC(=O)OC3CC(C)CCC3C(C)C)c3ccccc3[n+]2C)cc1 (centres undefined) | 46 | -10 | / | 45 | / | / | 52*
CCCOc1ccccc1C(=O)N(Cc1cccc(Br)c1)C1CCS(=O)(=O)C1 (centres undefined) | 2 | 16 | -3 | / | -11 | 4 | /
Cc1cccc(/C=N/n2c(C)nnc2C)c1 | -5 | 13 | -11 | 4 | -10 | -12 | /
CC(=O)Nc1nc2nc(-c3ccccc3)cc(-c3ccccc3)n2n1 | -6 | -348 | 1 | 12 | 16 | 3 | /
O=C(Nc1ccc2c(c1)OCCO2)c1cncc(Br)c1 | 42 | 18 | 4 | 30 | -23 | 33 | 32
